Experimental data reported in PubChem BioAssay (NCATS).
Records with an inconclusive call do not appear. The source made the active and inactive calls. The call rests on the fitted dose curve; in most records, active means well fitted inhibition curve with a large enough effect; inconclusive means small, poorly fitted or top-dose-only effect; inactive means flat fitted curve, though single readings scatter.

These molecules were tested on HaCat (assay: Cytotoxic Profiling of Annotated Libraries Using Quantitative High-Throughput Screening (AID 1296008; further: nearly all actives have a fitted effect of over 60% in size)). Settings: Five cell lines viability, CellTiter-Glo ATP luminescence, 48-72 h; max response: stronger effect = lower value.
How it was run: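 Compounds were pin-transferred onto cells and incubated 48 or 72 hr at 37 degree Celsius, 95% humidity. CellTiter-Glo was added, plates sat 10 min at room temperature, then ATP-coupled luminescence was imaged as the viability read-out.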

| Structure (SMILES) | outcome |
| --- | --- |
| C/C=C(\C)C(=O)O[C@H]1[C@H](O)[C@]2(COC(C)=O)[C@H](O)C[C@]3(C)C(=CCC4[C@@]5(C)CC[C@H](O[C@@H]6O[C@H](C(=O)O)[C@@H](O[C@@H]7O[C@H](CO)[C@@H](O)[C@H](O)[C@H]7O)[C@H](O)[C@H]6O[C@@H]6O[C@H](CO)[C@@H](O)[C@H](O)[C@H]6O)[C@](C)(CO)C5CC[C@]43C)[C@@H]2CC1(C)C (stereo not given in full) | inactive |
| CCC(CC)n1ccc2c(C(=O)NCc3c(C)cc(C)[nH]c3=O)cc(C#N)cc21 | inactive |
| COc1cc(O[C@@H]2O[C@H](CO)[C@@H](O)[C@H](O)[C@H]2O)c(CCC(=O)OC[C@H]2O[C@@H](Oc3cc(OC)c(C4OC(=O)C(C)(O)C4O)cc3CCC(=O)O)[C@H](O)[C@@H](O)[C@@H]2O)cc1C1OC(=O)C(C)(O)C1O (stereo not given in full) | inactive |
| CC(=O)O[C@H]1C[C@@H]2[C@]3(CC[C@]4(C)[C@@H](C5(C)CCC(C(C)(C)O)O5)[C@@H](O)C[C@@]24C)C[C@@]32CC[C@H](O[C@@H]3OC[C@@H](O)[C@H](O)[C@H]3O)C(C)(C)[C@H]12 (stereo not given in full) | inactive |
| CC1(C)CCC[C@@]2(C)[C@H]1[C@H](O)C=C1COC(=O)[C@@]12O | inactive |
